p53ts 32C tox – p53ts cell cytotoxicity, permissive temperature. H1299-p53A138V at 32C, ATP luminescence viability, 24 h. Potency, µM (doses to about 46.1 µM), without a hit: at the top dose activity change, negative = cytotoxicity, hits mostly cytotoxic. 0.93% of 130,000 active;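 note: 0% = DMSO and -100% = full killing by reference compound; nearly all actives have a fitted effect of over 55% in size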
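Cells: H1299 p53ts (A138V), 600/well, pre-incubated 16–30 h at 37C. Cpd up to 46 uM, 24 h, 32C. Readout: ATPlite luminescence, 20 min RT. Normalization: DMSO vs tamoxifen 100 uM. AC50 by Hill equation.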
Imprint erasure – genomic imprint erasure induction; Potency, µM (titrated, usually from 60.7 µM), for the others: top-dose activity change, positive = activation, hits mostly activators; mouse ES Peg3-LacZ reporter, beta-gal luminescence, 40 h; 0.02% of 110,000 active
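Readout: BetaGlo luminescence (5 min, room temp) for LacZ from the normally silent maternal Peg3 allele in female Peg3LacZ-Neo ES cells. Cells 300/well, 40 h, 37C, 5% CO2. Data normalized per plate to negative controls.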
p53ts 39C kill – cytotoxicity in p53ts cells at nonpermissive temperature | H1299-p53A138V viability at 39C, ATP luminescence, 24 h | Potency, µM (series often up to 46.1 µM), for inactives: at the top dose activity change, negative = cell killing, usual class: cytotoxic | 1.5% of 130,000 active; note: % is set by controls: 0 for no effect and ±100 for the full control effect; nearly all actives have a fitted effect of over 55% in size
IkB sig inh – inhibitors of IkB signaling in ABC-DLBCL cells; Potency, µM (highest dose often 57.1 µM), for the others: at the top dose IkBa stabilization activation; AID 445; ABC-DLBCL IkBa-CBG/CBR dual luciferase ratio, 4 h; response scale: scaled: untreated 0%, proteasome inhibitor 100%; 0.04% of 110,000 active; active = well fitted curve in the direction sought with a large enough effect in the signal ratio, not every such curve was filed as active; inconclusive = small, poorly fitted or top-dose-only effect, or a change in a side signal; the % refers to the signal ratio;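 note: the direction sought is a rising ratio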
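Luminescence ratio of IκBα-fused green versus native red beetle luciferase in OCI-Ly3 cells, 4 h post-doxycycline with compound; red signal alone, scaled from basal (0%) to zero light (-100%), flagged nonspecific or cytotoxic effects.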
Starred values were filed as active, the others as inactive; ? = inconclusive; / = no result shown; [ ] = remark or other dose. Rows were chosen to be rich in hits. Some 1.8% of all compounds tested hit in one or more screens of this group. Unless noted, calls come from the whole dose curve; as a rule, active = well fitted curve in the direction sought with a large enough effect; inconclusive = small, poorly fitted or top-dose-only effect, or another doubt; inactive = no such curve, though single readings can be large; an effect the other way counts as inactive or inconclusive. Potency is the fitted concentration of half-maximal effect.

SMILES	p53ts 32C tox	Imprint erasure	p53ts 39C kill	IkB sig inh
CCOc1ccc(NC(=O)Cn2c3ncccc3c(=O)n2-c2ccc(CC)cc2)cc1	6%	6%[10.9 µM]	-25%	1%
Cc1ccc(-n2ncc3c(NCCCN(C)C)ncnc32)cc1Cl	26%	-4%[10.9 µM]	16µM*	1%
O=Nc1c(-c2c(O)[nH]c3cc(Br)ccc23)[nH]c2ccccc12	13µM*	-42%	13µM*	/
CCCCN(C(=O)NC(=O)Nc1nc2ccc(OC)cc2s1)S(C)(=O)=O	13µM*	-49%	?	-4%
O=C(Nc1ccc(F)cc1F)c1c2c(nc3ccccc13)C(=O)N(C1CCCCC1)C2	-2%	21%[10.9 µM]	?	?
CCCCN1C(=O)c2[nH]nc(-c3ccccc3O)c2C1c1ccc(C(C)(C)C)cc1 (stereo not drawn)	?	25%[10.9 µM]	13µM*	?
CCCCc1nn2c(=O)cc(COC(=O)c3ccccc3NC(=O)C3CCCCC3)nc2s1	-4%	-11%[10.9 µM]	-17%	-1%
COc1ccc2cc1Oc1ccc(cc1)C[C@@H]1c3c(cc(OC)c4c3Oc3cc5c(cc3O4)CCN[C@H]5C2)CCN1C	-10%[9.22 µM]	-37%[10.9 µM]	-19%[9.22 µM]	-4%[11.4 µM]
COc1ccc(-c2nc3nc(C)cc(Nc4cccc(C(F)(F)F)c4)n3n2)cc1	10%	-3%[10.9 µM]	-19%	0%
CCOC(=O)C1CCN(c2c(NCc3ccc(C(=O)O)cc3)c(=O)c2=O)CC1	7%	?	2%	3%
COc1ccccc1OCC(=O)Nc1ccccn1	10µM*	-92%	7.9µM*	?
CCN(Cc1ccccc1)C(=O)c1cc2ccc3cccnc3c2[nH]1	?	-4%[10.9 µM]	32µM*	?
Cc1ccc(N2CCN(C(=O)CCc3c(C)nc4ncnn4c3C)CC2)c(C)c1	-7%	-6%[10.9 µM]	-10%	?
C1=C(CN2CCOCC2)COc2c1cccc2OC[C@@H]1CNCCO1	1%	-8%	-2%	1%
CN(C)C1CCN(C(=O)c2ccc(-n3c(=O)c(=O)[nH]c4ccccc43)cc2)C1 (stereo not drawn)	4%	/	5%	/
O=C(N/N=C\c1ccccc1O)c1ccccc1O	1.3µM*	-38%	2µM*	?
Clc1ccc(-n2nnnc2Sc2ncnc3sccc23)cc1	?	-39%	20µM*	?
O=C(NCCc1ccccc1Cl)c1ccc2c(c1)nc1n2CCCCC1	4µM*	-27%[10.9 µM]	2.5µM*	?
Cc1ccc2nc(/C(C#N)=N/O)[nH]c2c1	7.9µM*	-14%	?	?
COc1ccccc1Cn1cc(C(=O)c2ccc(Cl)cc2)c(=O)c2cc3c(cc21)OCCO3	-4%	3%[10.9 µM]	?	?
O=C(Nc1ccc(N2CCCC2)c(Cl)c1)c1ccco1	10µM*	-29%	7.9µM*	-3%
Cc1ccc(CNC(=O)c2cc3ccc4cccnc4c3[nH]2)cc1	-2%	25%[10.9 µM]	-21%	?
CCOC(=O)c1c(N)sc(C(=O)Nc2ccc3c(c2)OCO3)c1C	4µM*	-91%	2.5µM*	?
Cc1ccc(-n2nc(C)c(C(=O)NCCCN3CCN(c4cccc(Cl)c4)CC3)c2-n2cccc2)cc1	?	-14%[10.9 µM]	?	?
CCCN(CCC)CCCNC(=O)C1CCN(c2nc3ccc(CC)cc3s2)CC1	13µM*	15%[10.9 µM]	?	?
SMILES	p53ts 32C tox	Imprint erasure	p53ts 39C kill	IkB sig inh
CCN(CC)CCOC(=O)c1ccc(NC(=O)c2cc3c(s2)-c2ccccc2OC3)cc1	?	-6%[10.9 µM]	16µM*	?
COc1ccc(C(C)=O)cc1COC(=O)c1cnc(C)cn1	3%	16µM*	3%	-3%
CCOc1ccccc1Oc1nc(C)nc2c1oc1ccccc12	8%	-26%[10.9 µM]	-23%	-3%
CCCC(=O)Nc1ccc2nn(-c3ccc(CC)cc3)nc2c1	-17%	-10%[10.9 µM]	10µM*	-5%
O=C(Nc1nc2ccccc2[nH]1)c1ccc(F)cc1	3.2µM*	-90%	2µM*	?
CCCCN(Cc1ccco1)C(=O)c1cc2c(s1)-c1c(C)cccc1OC2	?	17%[10.9 µM]	?	?
CC1CCc2nc(NC(=O)c3ccco3)sc2C1 (stereo not drawn)	2.5µM*	-83%	2.5µM*	?
CNc1nc(-c2cccc(C#N)c2)nc2ccccc12	6%	1.3µM*	-8%	-3%[11.4 µM]
COc1ccc(CNC(=O)c2nc(S(=O)(=O)Cc3ccccc3)ncc2Cl)cc1	20µM*	-24%[10.9 µM]	5µM*	?
COc1ccc(OCC(=O)Nc2ccc3c(c2)nc2n3CCSC2)cc1	-4%	4%	-12%	0%
Cc1cccc(/N=C/c2c(O)[nH]c3ccccc23)n1	?	-65%	?	9%
Cc1ccc(Cl)cc1-n1ncc2c(Nc3ccc4c(c3)OCCO4)ncnc21	-5%	-12%[10.9 µM]	-17%	?
CCOc1ccc(S(=O)(=O)N(C(=O)c2ccncc2)c2ccc3oc(C)c(C(=O)OC)c3c2)cc1	25%	-23%[10.9 µM]	7%	?
COc1ccc(-c2nc3cnc(N4CCNCC4)nc3n(Cc3cccc(OC)c3)c2=O)cc1	-20%	/	?	-1%[11.4 µM]
Cc1cc(C)n(-c2ccc(C(=O)Nc3ccccn3)cc2)n1	13µM*	-67%	10µM*	?
COc1cc2nc(N3CCN(C(=O)OCc4ccccc4)C(C(=O)NC(C)(C)C)C3)nc(N)c2cc1OC (stereo not drawn)	/	-17%	/	/
Cc1ccc(S(=O)(=O)N[C@H](CO)C(=O)O)cc1	18%[9.22 µM]	-4%[10.9 µM]	7%[9.22 µM]	0%[11.4 µM]
CCCCS(=O)(=O)/C=C\C=C/S(=O)(=O)CCCC	20µM*	-51%	?	?
O=C(NCc1ccccc1)c1nc(S(=O)(=O)Cc2ccccc2)ncc1Cl	?	-16%[10.9 µM]	7.9µM*	?
CCc1ccccc1Nc1nn2c(=O)c3ccc(C(=O)NCc4ccccc4OC)cc3nc2s1	-11%	14%[10.9 µM]	5%	?
N#Cc1c(/N=C/c2cccs2)sc2c1CCCCC2	7.9µM*	-56%	10µM*	6%
CS(=O)(=O)c1ncc(Cl)c(C(=O)N(Cc2ccc(Cl)cc2)Cc2ccco2)n1	28µM*	-40%[10.9 µM]	3.2µM*	?
